Cruzain inh noDet: inhibitors of Trypanosoma cruzi cruzain without detergent. P25779. purified cruzain, Z-FR-AMC fluorescence, no detergent. Potency, µM, inactives show max response, negative = inhibition, usual class: inhibitors. actives 2.3% (n = 200,000). AID 1476;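 note: plate controls were enzyme without inhibitor for no effect and buffer without enzyme for full effect; nearly all actives have a fitted effect of over 40% in size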
Target sequence (P25779 123-467 limits assumed): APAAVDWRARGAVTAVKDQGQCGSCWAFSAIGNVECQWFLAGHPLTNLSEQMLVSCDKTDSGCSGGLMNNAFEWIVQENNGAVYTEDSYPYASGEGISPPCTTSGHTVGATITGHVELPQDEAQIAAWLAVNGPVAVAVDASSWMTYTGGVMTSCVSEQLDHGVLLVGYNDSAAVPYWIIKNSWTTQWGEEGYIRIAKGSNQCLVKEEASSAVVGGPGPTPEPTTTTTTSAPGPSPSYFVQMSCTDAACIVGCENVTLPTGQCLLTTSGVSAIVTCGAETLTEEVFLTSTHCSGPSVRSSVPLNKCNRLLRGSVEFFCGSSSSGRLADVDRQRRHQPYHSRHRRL
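Purified cruzain at 1.5 nM, pre-incubated 15 min with compound at room temperature in 100 mM sodium acetate pH 5.5, 5 mM DTT, 0.00005% Triton X-100. Reaction started with 2 uM Z-FR-AMC; AMC fluorescence increase over 60 s gives rate.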
Cruzain Triton: cruzain (T. cruzi) inhibition with detergent; P25779; purified cruzain, Z-FR-AMC fluorescence, 0.01% Triton; Potency, µM, for inactives: max response, negative = inhibition, hits mostly inhibitors; actives 0.43% (n = 200,000);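 note: plate controls were neutral wells for no effect and buffer without enzyme for full effect; nearly all actives have a fitted effect of over 40% in size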
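Cruzain (1.5 nM) preincubated 15 min at RT with compound in 100 mM sodium acetate pH 5.5, 5 mM DTT, 0.01% Triton X-100. Reaction started with 2 uM Z-FR-AMC; AMC fluorescence (ex 360/em 450 nm) change over 60 s gave rate.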
* hit, by the source's call; ! = not confirmed by another sample. Compounds with a hit are over-represented: about 2.5% of the library has one in this group of screens. Calls come from the whole dose curve; as a rule, active = well fitted curve in the direction sought with a large enough effect; inconclusive = small, poorly fitted or top-dose-only effect, or another doubt; inactive = no such curve, though single readings can be large; an effect the other way counts as inactive or inconclusive. Potency is the fitted concentration of half-maximal effect.

COc1ccc2c3c([nH]c2c1)C(C)=NCC3 was read as Cruzain inh noDet 10µM*! and Cruzain Triton -3%.
Screening O=C(CCc1ccccc1)NC(NC(=S)Nc1ccc(Cl)cc1)C(Cl)(Cl)Cl (centres undefined) returned Cruzain inh noDet 25µM* and Cruzain Triton -4%.
COc1ccc(OC)c(CNC(=O)c2cnc(N(C)C)nc2)c1 was read as Cruzain inh noDet -8% and Cruzain Triton 0%.
CCn1c2ccccc2c2cc(NC(=O)COC(=O)c3cccc(S(=O)(=O)NC)c3)ccc21 was read as Cruzain inh noDet -26% and Cruzain Triton -2%.
Screening O=c1c2ccccc2[nH]c(=S)n1Cc1cccs1 returned Cruzain inh noDet 25µM* and Cruzain Triton -3%.
Screening CCOC(=O)c1sc(NC(=O)CSc2nncs2)c(C(=O)OCC)c1C returned Cruzain inh noDet inconclusive and Cruzain Triton -9%.
Screening CCCCn1c(=O)[nH]c(=O)c2c1nc(CN1C(=O)c3ccccc3S1(=O)=O)n2CCC returned Cruzain inh noDet 25µM* and Cruzain Triton 2%.
For CC(C)n1nc(C(=O)Nc2nc3ccc(S(C)(=O)=O)cc3s2)c2ccccc2c1=O the results were Cruzain inh noDet 14% and Cruzain Triton 3%.
`CCCNC(=O)CN1C(=O)c2cccnc2Sc2ccccc21` gave Cruzain inh noDet 1% and Cruzain Triton -2%.
For O=c1[nH]c2ccc(Cl)cc2c(O)c1-c1ccccc1 the results were Cruzain inh noDet 0% and Cruzain Triton 1%.
CCC1=Nc2cc(C(=O)NCc3ccccc3OC)ccc2Sc2ccc(Cl)cc21 was read as Cruzain inh noDet 32µM* and Cruzain Triton 1%.
For CNC(=O)c1c(N)sc2c1CCCCC2 the results were Cruzain inh noDet -15% and Cruzain Triton -16%.
`CCC(CC)c1nnc(NC(=O)c2ccc(N3CCCCC3)c([N+](=O)[O-])c2)s1` gave Cruzain inh noDet 0% and Cruzain Triton -5%.
CC(Sc1nnc(NC2CCCCC2)s1)C(=O)Nc1ccc2c(c1)C(=O)c1ccccc1C2=O (centres undefined) was read as Cruzain inh noDet 16µM* and Cruzain Triton 0%.
`CCC(C(=O)N1CCN(c2ccccc2)CC1)n1nc(C)c2sc3ccccc3c2c1=O` (centres undefined) gave Cruzain inh noDet 10% and Cruzain Triton -3%.
For CCCCNC(=O)C1=C(N)C(C(=O)Nc2ccc(C)c(S(=O)(=O)N3CCCCC3)c2)SC1=Nc1ccc(C)cc1C (centres undefined) the results were Cruzain inh noDet 7.9µM* and Cruzain Triton 7%.
For Cn1ccc2cc(S(=O)(=O)N3CCN(C(=O)Nc4ccccc4F)CC3)ccc21 the results were Cruzain inh noDet -12% and Cruzain Triton -4%.
For O=C(CSc1nc2ccc(NC(=O)CSc3nnnn3-c3ccccc3)cc2s1)Nc1ccccc1 the results were Cruzain inh noDet 5µM* and Cruzain Triton -3%.
`O=C1N/C(=N\N=C\c2ccc3ncccc3c2)SC1Cc1ccc(SC(F)F)cc1` (centres undefined) gave Cruzain inh noDet 16µM* and Cruzain Triton 25µM*.
Screening Cc1ccc(CCNC(=O)C2CCCN(S(=O)(=O)c3ccc4c(c3)oc(=O)n4C)C2)cc1 (centres undefined) returned Cruzain inh noDet inconclusive and Cruzain Triton 0%.
COc1ccc(C(=O)C(OC(=O)CNC(=O)c2ccco2)c2ccccc2)cc1 (centres undefined) was read as Cruzain inh noDet 3.2µM* and Cruzain Triton 4µM*.
Screening Cc1ccc2[nH]c3c(c2c1)CCC3=O returned Cruzain inh noDet 12% and Cruzain Triton 15%.
`CN(C)c1ncnc2ccc(-c3cccnc3)cc12` gave Cruzain inh noDet 1% and Cruzain Triton -2%.
Screening C=C(Cl)CSC(=S)N(CC)CC returned Cruzain inh noDet -4% and Cruzain Triton -2%.
Screening COc1ccc(/C=C2\SC(=S)N(CCC(=O)NC3=NCCS3)C2=O)cc1OC returned Cruzain inh noDet -15% and Cruzain Triton -12%.
For CC[n+]1c(/C=C/C=C/N(C(C)=O)c2ccccc2)sc2ccccc21 the results were Cruzain inh noDet 20µM* and Cruzain Triton -4%.
CCc1ccc2oc(-c3ccc(C)c(NC(=O)c4cc([N+](=O)[O-])ccc4N4CCOCC4)c3)nc2c1 was read as Cruzain inh noDet -5% and Cruzain Triton -1%.
For COc1ccc(NC(=O)c2c(C)oc3ccc(O)c(CN4CCN(C)CC4)c23)cc1Cl the results were Cruzain inh noDet -10% and Cruzain Triton -4%.
COc1cccc(Nc2nc(-c3ccc4c(c3)OCCO4)cs2)c1 was read as Cruzain inh noDet 25µM* and Cruzain Triton -1%.
For CC(/C=N/NC(=O)c1ccc(CN2c3cccc4cccc(c34)S2(=O)=O)cc1)c1ccccc1 (centres undefined) the results were Cruzain inh noDet 10µM* and Cruzain Triton -5%.
`COc1nc(-c2ccccc2Cl)ccc1C#N` gave Cruzain inh noDet -7% and Cruzain Triton -3%.
`O=C(OCc1cc(=O)n2nc(-c3cccs3)sc2n1)c1ccccc1Cl` gave Cruzain inh noDet 10% and Cruzain Triton -2%.
COc1ccc(S(=O)(=O)N2CCC(c3nc4ccccc4s3)CC2)cc1OC was read as Cruzain inh noDet 1% and Cruzain Triton 5%.
COC(=O)CN(C#N)c1nc(C)cc(C)n1 was read as Cruzain inh noDet -2% and Cruzain Triton -2%.
Screening Cc1ccc(N=C2C(=S)N(c3ccc(C)cc3)C(=N)N2/N=C/c2ccc(Cl)cc2)cc1 returned Cruzain inh noDet 3.2µM* and Cruzain Triton -4%.
CCC(=O)Nc1ccc2c(c1)C(=O)c1ccccc1C2=O was read as Cruzain inh noDet 7% and Cruzain Triton -7%.
`Cc1ccc(CN2CCN(C3CCNCC3)C(=O)C2=O)cc1` gave Cruzain inh noDet -1% and Cruzain Triton 0%.
Screening CCC(=O)Nc1cc2nn(-c3ccc(OC)cc3)nc2cc1C returned Cruzain inh noDet inconclusive and Cruzain Triton 8%.
COc1ccccc1N=Nc1nc(-c2ccccc2)c(-c2ccccc2)[nH]1 was read as Cruzain inh noDet -23% and Cruzain Triton -5%.
Screening CCc1ccc(NC(=O)CN(c2ccc(C)cc2)S(=O)(=O)c2cccs2)cc1 returned Cruzain inh noDet -15% and Cruzain Triton -5%.
`Cc1sc(NC(=O)CSc2nnc(COc3ccc(Cl)cc3)n2C)c(C#N)c1C` gave Cruzain inh noDet 25µM* and Cruzain Triton 1%.

High-throughput results from PubChem.
